Reference: PubChem BioAssay (NCI)
Compounds without any hit were thinned out: in the full panel of roughly 79,000, 15% have a hit. Active and inactive are the calls of the source. No stated cut-off is given here; in the data, active means growth inhibition above about 70%; inactive means the rest.

How the values were obtained:
[1] = NCI Yeast Anticancer Drug Screen. Data for the rad50 strain (AID 155);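 further: 0% = growth of vehicle-only cultures of the same strain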; settings: S. cerevisiae rad50 strain growth inhibition; at 50.0 µM; active compounds read high
Method in brief: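 Genetically altered yeast (DNA repair pathway); compound treatment; growth inhibition vs vehicle ctrl.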

[2] = NCI Yeast Anticancer Drug Screen. Data for the mec2-1 strain (AID 157); settings: S. cerevisiae mec2-1 strain, at 50.0 µM, active compounds read high
Method in brief: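 Vehicle-treated cultures served as reference for growth inhibition of compound-exposed mec2-1 yeast.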

[3] = NCI Yeast Anticancer Drug Screen. Data for the sgs1 mgt1 strain (AID 161);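 further: 0% = growth of cultures given vehicle only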; settings: S. cerevisiae sgs1 mgt1 strain, at 50.0 µM, active compounds read high
Method in brief: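 Mutant yeast exposed to compound; growth scored against vehicle-only wells.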

[4] = NCI Yeast Anticancer Drug Screen. Data for the cln2 rad14 strain (AID 165);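 further: 0% = growth equal to vehicle treated cultures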; settings: S. cerevisiae cln2 rad14 strain, at 50.0 µM, active compounds read high
Method in brief: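 Each compound was tested on cln2 rad14 yeast. Inhibition of growth was calculated against vehicle-exposed controls.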

[5] = NCI Yeast Anticancer Drug Screen. Data for the bub3 strain (AID 167); settings: S. cerevisiae bub3 mutant strain, at 50.0 µM, active compounds read high
Method in brief: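 Yeast carrying a defined mutation is treated with each compound, and growth is compared with that of vehicle-exposed cells to give inhibition.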

[6] = NCI Yeast Anticancer Drug Screen. Data for the mlh1 rad18 strain (AID 175); settings: S. cerevisiae mlh1 rad18 strain growth inhibition; at 50.0 µM; active compounds read high
Method in brief: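 Vehicle-treated cultures served as the reference for growth inhibition in a yeast strain carrying DNA damage repair alterations exposed to each compound.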

Measured: growth inhibition

O=C1C=CC(Nc2ccc(Cl)c(Cl)c2)C1Nc1ccc(Cl)c(Cl)c1 (stereo unspecified)
inactive: [1] 39.5% | [2] 36.1% | [3] 42.8% | [4] 28.6% | [5] 26.7% | [6] 45%

OC1CCCCC1OC1CCc2ccccc2C1 (stereo unspecified)
inactive: [1] 19.1% | [2] 19.5% | [3] -5.25% | [4] 29.9% | [5] 50% | [6] 33.1%

CC(C)=CCC(C)C
inactive: [1] -12.1% | [2] 3.85% | [3] 6.85% | [4] 7.9% | [5] -12.6% | [6] -3.85%

O=[N+]([O-])c1ccc(OC2CC3C4C=CC3C2C4)c([N+](=O)[O-])c1 (stereo unspecified)
inactive: [1] -27.9% | [2] -17.1% | [3] -5.45% | [4] 20.8% | [5] -9.6% | [6] -24.6%

CC(=O)N=C1N(/C=C2\C(=O)Oc3ccccc3C2=O)C(=O)/C(=C/c2ccc(NC(C)=O)cc2)N1C
inactive: [1] -32.8% | [2] -26.3% | [3] 34.2% | [4] 7.7% | [5] -31.1% | [6] -12.3%

CC(=O)C1(C)CCC2C3CCC4=CC(=O)CCC4=C3CCC21C (stereo unspecified)
inactive: [1] 32.1% | [2] 1.3% | [3] 50.9% | [4] 9.9% | [5] 34% | [6] 23.6%

COc1ccc(C(=O)/C=C/c2ccccc2)c(O)c1OC
inactive: [1] -7.45% | [2] -1.85% | [3] 8.1% | [4] -0.95% | [5] 9.95% | [6] -7.1%

CC(=O)c1ccccc1NC(=O)C(=O)C(C(=O)c1ccc2ccccc2c1)C1OC(=O)c2ccccc21 (stereo unspecified)
inactive: [1] -3.15% | [2] 3.45% | [3] 11.4% | [4] -44.2% | [5] 4.85% | [6] 8.25%

CC(C)(C)OC(=O)N1CCCC1C(=O)Oc1ccc([N+](=O)[O-])cc1 (stereo unspecified)
inactive: [1] 31.6% | [2] 19.4% | [3] 11.4% | [4] 3.55% | [5] 6.25% | [6] 58.5%

O=C1c2c(ccc3c2CCCC3)CC12Cc1ccc3c(c1C2=O)CCCC3
inactive: [1] 20.1% | [2] 13.8% | [3] -0.85% | [4] 23.9% | [5] 7% | [6] 12.1%

CCOC(=O)C(C)(C)Oc1ccc2c(-c3ccc(Cl)cc3)cc(=O)oc2c1
inactive: [1] 9.05% | [2] -5.1% | [3] -2.5% | [4] 7.65% | [5] -11.9% | [6] 2.55%

CC(=O)Nc1cc(-c2ccccc2)ccc1O
inactive: [1] 56.7% | [2] 30.1% | [3] 56.8% | [4] 32.2% | [5] 40.2% | [6] 57.4%

O=C(NCc1ccccc1)C1C2C=CC(C2)C1C(=O)NCc1ccccc1 (stereo unspecified)
inactive: [1] -6.65% | [2] -10.8% | [3] 30.4% | [4] -6.3% | [5] 18.1% | [6] 5.85%

CNc1ncnc2[nH]cc([N+](=O)[O-])c12
inactive: [1] 6.45% | [2] 1.95% | [3] 10.1% | [4] 9.05% | [5] 3.9% | [6] 33.6%

O=CCS
inactive: [1] -0.2% | [2] 4.85% | [3] -5.6% | [4] -38% | [5] -31.2% | [6] 7.15%

CC1=Nc2c(C#N)ncn2N=C(C)C1
inactive: [1] 31.9% | [2] 0.25% | [3] 17.5% | [4] 41.4% | [5] 28.8% | [6] -19.1%

CC1(c2cccc[n+]2Cc2ccc(Cl)c(Cl)c2)OCCO1
inactive: [1] 6.7% | [2] 1.65% | [3] 0.2% | [4] -18.3% | [5] -2.2% | [6] 14.2%

Cc1ccc(S(=O)(=O)OC(c2ccccc2)c2ccccc2)cc1
inactive: [1] -7.05% | [2] -10.9% | [3] -0.4% | [4] -17.4% | [5] 0% | [6] -28.8%

Oc1ccccc1-c1nnc2n1N=C(c1ccc(-c3ccccc3)cc1)CS2
inactive: [1] 32.5% | [2] -12.3% | [3] 23.4% | [4] 20.3% | [5] -6.95% | [6] 7.55%

CC(=O)N/N=C(\N)c1nc2c(n3nc(C)nc13)CCCC2
inactive: [1] -17.6% | [2] -19% | [3] -1.2% | [4] -18.4% | [5] -5.05% | [6] 5.5%

CCNC(=S)NCCc1c[nH]c2ccccc12
inactive: [1] -57% | [2] -3.55% | [3] -7.75% | [4] -0.4% | [5] 2.55% | [6] -36.6%

O=c1c2cc(S(=O)(=O)Nc3ccc(Cl)cc3Cl)ccc2ncn1NS(=O)(=O)c1cccc2ccccc12
inactive: [1] 10.9% | [2] -5.4% | [3] 28.6% | [4] 18.8% | [5] 8.85% | [6] 14.9%

CN(C)C1=CC(=O)NC(c2ccccc2)C1 (stereo unspecified)
inactive: [1] -10.6% | [2] -17.4% | [3] -10.6% | [4] -14.2% | [5] -3.45% | [6] -11.6%

c1ccc(N=C2CCCCCC2)cc1
inactive: [1] -1.85% | [2] 14.2% | [3] -5.8% | [4] 7.15% | [5] -9.25% | [6] -6.7%

Cc1cc(C)c(C)c(C(=O)OC(C)C)c1C
inactive: [1] 2.7% | [2] -9.7% | [3] 3.35% | [4] 15.4% | [5] -3.85% | [6] -8.55%

Cn1c(=O)c2c(n(C)c1=O)n(C)c(=O)n2C
inactive: [1] 18.3% | [2] 8.25% | [3] -18.9% | [4] 12.7% | [5] 1.85% | [6] 15.9%

CCN1CCCC1CO (stereo unspecified)
inactive: [1] -1.15% | [2] -25.1% | [3] -10.1% | [4] 0.1% | [5] -4.35% | [6] 6.65%

CCCCc1ccc2nc3cc4ccccc4cc3nc2c1
inactive: [1] 12.8% | [2] 51.1% | [3] 32.6% | [4] -16% | [5] 20.6% | [6] 7.6%

Nc1c(-c2ncc[nH]2)ncn1CC(O)C(O)C(O)CO (stereo unspecified)
inactive: [1] 7.5% | [2] 19.6% | [3] 12.3% | [4] 22.9% | [5] 3.2% | [6] 17.9%

O=c1cc2n(c(=O)n1-c1ccccc1)CCCC2
inactive: [1] 6.1% | [2] 6.6% | [3] 11.7% | [4] 12.2% | [5] -9.25% | [6] -6.8%

CC1(C#N)C(C#N)(C#N)C1(C#N)C#N
inactive: [1] -0.05% | [2] -3.35% | [3] -10.8% | [4] -13.2% | [5] -30.1% | [6] -21.1%

CC(=O)Nc1cccc(F)c1
inactive: [1] -35.1% | [2] 1.1% | [3] -25.4% | [4] -22.2% | [5] -13.8% | [6] -38.1%

O=C(CCCN1CCC(O)(c2ccc(Cl)cc2)CC1)c1ccc(N2CCC(O)CC2)cc1
inactive: [1] 0.8% | [2] -2.05% | [3] -0.65% | [4] -44.6% | [5] 4.4% | [6] 1.1%

COC(=O)C1=C(C)N(NC(=O)c2cccc(Cl)c2)C(C)(O)C12CCOC2=O (stereo unspecified)
inactive: [1] 37.6% | [2] -21.6% | [3] 4.15% | [4] 6.65% | [5] 0.6% | [6] 38.1%

Cc1ccc(N2C(=O)/C(=C/c3ccc(N(CCC#N)CCC#N)cc3)CC2(O)c2ccccc2)cc1 (stereo unspecified)
inactive: [1] -12.1% | [2] -12.6% | [3] -38.3% | [4] -23.8% | [5] -13.1% | [6] -5.55%

COP(=O)(OC)C1c2cc(Cl)ccc2-c2c(Cl)cc(Cl)cc21 (stereo unspecified)
inactive: [2] 67.9% | [4] 49.5% | [5] 32.6% | [6] 68.8%
active: [1] 88.8% | [3] 83.7%

CN=C(NC(=S)N(C)C)N(C)C
inactive: [1] -4.3% | [2] -6.85% | [3] -9.4% | [4] -7.85% | [5] -14.1% | [6] 2.75%

Cc1cc(NC(=O)NC(=O)c2ccccc2NC(=O)CN(C)C)ccc1Oc1ncc(Br)cn1
inactive: [1] -10.3% | [2] -28.9% | [3] 0.5% | [4] -6.2% | [5] -21% | [6] -26.7%

O=C(O)c1cccc(C(=O)O)c1S(=O)Cc1ccccc1 (stereo unspecified)
inactive: [1] 3.45% | [2] -15.1% | [3] 1.2% | [4] -0.15% | [5] -17.1% | [6] 17.9%

O=C1CCC(=O)N1C(c1ccccc1)(c1ccccc1)N1C(=O)CCC1=O
inactive: [1] -20.9% | [2] 12.2% | [3] -2% | [4] 29.1% | [5] 8.25% | [6] -6.85%

ClCCCOC1CCCCO1 (stereo unspecified)
inactive: [1] -20.1% | [2] -40.5% | [3] -21.1% | [4] 26.9% | [5] -7.6% | [6] 1.4%
